Assay outcomes from PubChem.
Hits are enriched below; roughly 19% of the tested compounds scored in any of these assays.
HT1080 IDH1KD tx = qHTS for induction of synthetic lethality in tumor cells producing 2HG: qHTS for the HT-1080-IDH1KD cell line; HT-1080 IDH1 knockdown viability, ATP luminescence, 48 h; Potency, µM (doses to about 46.1 µM), actives largely listed as cytotoxic; 360,000 tested, 2% active; AID 686971, 2013
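Knockdown cells (IDH1KD HT-1080) received compounds 2 h after plating at 750 cells/well and were kept 48 h at 37 °C in 5% FBS RPMI. A CellTiter-Glo luminescence read gave % activity for curve fitting.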
HT1080NT lethal = qHTS for induction of synthetic lethality in tumor cells producing 2HG: qHTS for the HT-1080-NT fibrosarcoma cell line; HT-1080-NT fibrosarcoma viability, CellTiter-Glo ATP luminescence, 48 h; Potency, µM (titrated, usually from 46.1 µM), usual class: cytotoxic; 360,000 tested, 1.6% active;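 also: NT is the 2HG producing partner of a matched IDH1 knockdown line; nearly all actives have a fitted effect of over 55% in size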
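HT-1080-NT; 750 cells/well; 5% FBS RPMI; 48 h compound, 37 degrees C; CellTiter-Glo luminescence; curve fitting and curve-class assignment.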
DT40 TDP1 CPT = qHTS for Inhibitors of human tyrosyl-DNA phosphodiesterase 1 (TDP1): qHTS in cells in presence of CPT | 420,000 tested, 12% active | chicken DT40 Tdp1-/-;hTDP1 cells + 20 nM CPT, ATP luminescence, 48 h | Potency, µM (series often up to 46.2 µM), actives largely listed as inhibitors; also: nearly all actives have a fitted effect of over 55% in size
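Chicken DT40 Tdp1-/- cells stably complemented with human TDP1 were seeded at 400 cells/well in medium containing 20 nM camptothecin, exposed to pin-transferred compounds, and grown at 37 °C for at least 48 hr. Viability was read as ATP luminescence.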
TDP1 cell noCPT = qHTS for Inhibitors of human tyrosyl-DNA phosphodiesterase 1 (TDP1): qHTS in cells in absence of CPT; 420,000 tested, 15% active; DT40 Tdp1-/- hTDP1 cells, no CPT, ATP luminescence, 48 h; Potency, µM (top dose mostly 46.2 µM), most hits filed as inhibitors; AID 686978, 2013; also: nearly all actives have a fitted effect of over 55% in size
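Seeded 400 DT40-hTDP1 cells/well (vehicle DMSO, no 20 nM CPT); pinned compounds; ≥48 hr at 37 °C; CellTiter-Glo luminescence as viability measure.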
uPA surface inh = qHTS for Inhibitors of Cell Surface uPA Generation; Potency, µM (doses to about 38.3 µM), usual class: inhibitors; 330,000 tested, 0.31% active; cell surface uPA generation assay, qHTS; active = well fitted inhibition curve with a large enough effect; inconclusive = small, poorly fitted or top-dose-only effect; inactive = no such curve, though single readings can be large or run the other way; tested in mouse RAW 264.7 cells; also: nearly all actives have a fitted effect of over 55% in size
IL-1B inflam inh = qHTS for Inhibitors of Inflammasome Signaling: IL-1-beta AlphaLISA Primary Screen | THP-1 LPS/ATP IL-1B secretion, AlphaLISA, 16 h; stronger effect = lower value | activity change, % at 57.5 µM | 360,000 tested, 4.7% active; in the data active = activity change below about -50%; inconclusive = mostly about -30% to -49%
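Secreted IL-1B measured by AlphaLISA bead assay after 16 h compound exposure of THP-1 cells; compounds (final up to 57.5 uM) added 1 h before LPS (250 ng/mL) and ATP (1.25 mM) stimulation; lower signal means less secretion.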
Each line names hits and unclear results; the compound was inactive in the other large screens. Unless noted, calls follow the shape of the dose curve; as a rule, active = well fitted curve in the direction sought with a large enough effect; inconclusive = small, poorly fitted or top-dose-only effect, or another doubt; inactive = no such curve, though single readings can be large; an effect the other way counts as inactive or inconclusive.

O=C(NCc1ccc(F)cc1)c1ccccc1OCc1ccccc1	HT1080 IDH1KD tx inconclusive, TDP1 cell noCPT inconclusive
Cc1ccccc1OCC(=O)N(Cc1ccc(N(C)C)cc1)CC1CCCO1 (configuration not stated)	DT40 TDP1 CPT inconclusive, TDP1 cell noCPT 21µM (no result: HT1080 IDH1KD tx, HT1080NT lethal, uPA surface inh, IL-1B inflam inh)
OC[C@@H]1CN(Cc2ccccc2)C[C@H](n2cnc3c(NCc4ccco4)ncnc32)O1	none (no result: uPA surface inh)
Cc1cc(O)c(C(C)C)cc1NC(=O)Nc1ccc([N+](=O)[O-])cc1	HT1080 IDH1KD tx inconclusive, TDP1 cell noCPT inconclusive, IL-1B inflam inh inconclusive
COc1ccc(C(c2nnnn2Cc2ccccc2)N2CCN(C/C=C/c3ccccc3)CC2)cc1 (configuration not stated)	HT1080 IDH1KD tx inconclusive, HT1080NT lethal inconclusive, DT40 TDP1 CPT inconclusive, TDP1 cell noCPT 15µM, IL-1B inflam inh inconclusive (no result: uPA surface inh)
COC(=O)CNC(c1ccccc1)c1cc(Br)ccc1NC(=O)c1cc(OC)c(OC)c(OC)c1 (configuration not stated)	DT40 TDP1 CPT 16µM, TDP1 cell noCPT 7.3µM (no result: HT1080 IDH1KD tx, HT1080NT lethal, uPA surface inh, IL-1B inflam inh)
Cc1ccc(N(CC(=O)NC2CCCC2)C(=O)CNC(=O)c2cccs2)c(C)c1	none
CCCCN1C(=O)NC2NC(=O)NC21 (configuration not stated)	IL-1B inflam inh -92
O=C(NC1CCCc2c1cnn2-c1cc(F)cc(F)c1)c1ccncc1 (configuration not stated)	none
Cc1cc(C)n(-c2nc3ccccc3c(=O)n2OCC#N)n1	HT1080 IDH1KD tx inconclusive, DT40 TDP1 CPT 0.651µM, TDP1 cell noCPT 0.651µM, IL-1B inflam inh -95.8
CC(C)(C)OC(=O)N1C(=O)[C@](OC(=O)c2ccccc2)(c2ccc(F)cc2)c2ccccc21	HT1080 IDH1KD tx inconclusive, HT1080NT lethal inconclusive, DT40 TDP1 CPT inconclusive, TDP1 cell noCPT inconclusive (no result: uPA surface inh)
CC(C)(C)CNC(=O)c1cccc2c1C(=O)c1ccc(-c3cc4ccccc4o3)cc1S2(=O)=O	DT40 TDP1 CPT 16.4µM, TDP1 cell noCPT inconclusive
COc1ccc(CCNC(=O)c2ccc(Cl)cc2)cc1	DT40 TDP1 CPT inconclusive
CC(C)C(=O)N1CCN(c2cc(N3CCN(C)CC3)c(F)cc2[N+](=O)[O-])CC1	none
CCOC(=O)c1ccccc1NC1c2ccccc2C(=O)N1c1cc(C)ccn1 (configuration not stated)	DT40 TDP1 CPT 23µM, TDP1 cell noCPT inconclusive
CN(C)c1cc2c(cc1NC(=O)c1ccccc1Cl)n(C)c(=O)n2C	DT40 TDP1 CPT inconclusive, TDP1 cell noCPT inconclusive
CC(=O)N1c2ccc(S(=O)(=O)NCCC(=O)N(C)Cc3ccccc3)cc2CC1C (configuration not stated)	DT40 TDP1 CPT inconclusive, TDP1 cell noCPT inconclusive
CCOc1ccc(OCc2ccc(C(=O)NN=Cc3ccc[nH]3)cc2)cc1	HT1080 IDH1KD tx inconclusive, HT1080NT lethal 0.651µM, IL-1B inflam inh inconclusive
Cc1ccc(OCC(=O)NC(=S)Nc2ccccn2)c(Br)c1	none
COc1cccc(N2CCN(C(=O)c3cnc4c(-c5ccccc5)c(C)nn4c3C)CC2)c1	DT40 TDP1 CPT 15µM, TDP1 cell noCPT inconclusive (no result: HT1080 IDH1KD tx, HT1080NT lethal, uPA surface inh, IL-1B inflam inh)
Cc1cc(-c2cc(F)cc3c2OC(CNC(=O)[C@@H]2CCC(=O)N2)C3)ccc1F (some centres not stated)	none (no result: HT1080 IDH1KD tx, HT1080NT lethal, uPA surface inh, IL-1B inflam inh)
COc1ccccc1OCc1cc(C(=O)N2CC3C[C@@H]4CC2C[C@H](C3)C4)no1	DT40 TDP1 CPT 12µM, TDP1 cell noCPT 13µM
COc1cc(C(=O)N(Cc2ccc(N(C)C)cc2)CC2CCCO2)cc(OC)c1OC (configuration not stated)	TDP1 cell noCPT inconclusive (no result: HT1080 IDH1KD tx, HT1080NT lethal, uPA surface inh, IL-1B inflam inh)
C1=Cc2ccccc2/C1=C/c1ccc(/C=C2\C=Cc3ccccc32)cc1	none (no result: HT1080 IDH1KD tx, HT1080NT lethal, uPA surface inh, IL-1B inflam inh)
CCOC(=O)CCCn1nc(C)n2c(cc3sccc32)c1=O	TDP1 cell noCPT inconclusive
Cc1ccc(Cc2nnc(SCC(=O)Nc3c(C)cccc3C)[nH]c2=O)cc1	DT40 TDP1 CPT inconclusive, TDP1 cell noCPT 6.51µM
